Assay [1] concerns Jurkat. Nature of the assay: mean cell size (FSC-A) relative to DMSO control (fraction of control); higher = larger cells. To be noted: 48 h. A digest of the protocol:
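Jurkat cells at 600 cells/µl were incubated for 1 h and then treated for 48h with the Enzo Screen-Well FDA Approved Drug Library v2.0 at 25µM, with DMSO at 0.9% (v/v) final. Compounds that reduced counts below 20% of controls were retested in 10-fold dilutions down to 25nM. Cell count and mean cell size, taken as forward scatter area, were measured by flow cytometry relative to solvent-only controls. Each plate carried 6-12 controls, and values are means of 3 biological replicates.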

Assay [2] deals with Jurkat. Put plainly: cell count relative to DMSO control (fraction of control); higher = more cells (less growth inhibition). To be noted: 48 h.

Molecules are shown by their SMILES. Counter-ions that a name gives are not always drawn. ± gives the standard deviation.

`CN(C)CCC(c1ccc(Br)cc1)c1ccccn1` (centres undefined) [Brompheniramine Maleate] (concentration: 25 µM): the mean cell size in the assay with Jurkat [1] stood at 0.946 ± 0.034. The compound further showed a cell count in the assay with Jurkat [2] of 1 ± 0.14.

`Oc1ncnc2[nH]ncc12` [Allopurinol] (concentration: 25 µM) displayed a mean cell size in the assay on Jurkat [1] of 0.965 ± 0.013. Moreover, in the assay with Jurkat [2], the cell count is 0.701 ± 0.13.

In the case of `C[C@H](CS)C(=O)N1CCC[C@H]1C(=O)O` [Captopril] (concentration: 25 µM), the mean cell size in the assay with Jurkat [1] amounted to 0.951 ± 0.029. The cell count in the assay with Jurkat [2] worked out at 1.01 ± 0.099.

In turn, `CCCCNC(=O)NS(=O)(=O)c1ccc(C)cc1` [Tolbutamide] (concentration: 25 µM) came in with a mean cell size in the assay with Jurkat [1] of 0.976 ± 0.032. In the assay on Jurkat [2], the cell count was 0.606 ± 0.22.

`Cc1cn[nH]c1` [Fomepizole] (concentration: 25 µM) returned a mean cell size in the assay with Jurkat [1] of 0.99 ± 0.036. For the same compound, the cell count in the assay with Jurkat [2] came out at 0.868 ± 0.17.

Consider `CC(N)C12CC3CC(CC(C3)C1)C2` (centres undefined) [Rimantadine·HCl] (concentration: 25 µM), for which, in the assay on Jurkat [1], the mean cell size is 1.02 ± 0.055. In addition, the cell count with Jurkat [2] was found to be 0.697 ± 0.067.

`NCc1ccc(S(N)(=O)=O)cc1` [Mafenide·HCl] (concentration: 25 µM) gave a mean cell size in the assay with Jurkat [1] of 0.92 ± 0.056. In the assay on Jurkat [2], the cell count came to 1.17 ± 0.04.

Consider `CCNC(=O)CCC/C=C\C[C@@H]1[C@@H](/C=C/[C@@H](O)CCc2ccccc2)[C@H](O)C[C@@H]1O` [Bimatoprost] (concentration: 25 µM), for which the mean cell size in the assay with Jurkat [1] was 0.87 ± 0.025. In the assay on Jurkat [2], this compound came in with a cell count of 0.307 ± 0.091.

In the assay with Jurkat [1], `NC12CC3CC(CC(C3)C1)C2` [Amantadine·HCl] (concentration: 25 µM) gave a mean cell size of 1.01 ± 0.058. In addition, in the assay with Jurkat [2], the cell count was found to be 0.749 ± 0.17.

In the case of `OCCOCCN1CCN(C2=Nc3ccccc3Sc3ccccc32)CC1` [Quetiapine Fumarate] (concentration: 25 µM), the mean cell size in the assay on Jurkat [1] was determined as 0.929 ± 0.035. Also, the cell count in the assay with Jurkat [2] worked out at 0.534 ± 0.17.

Take `OC(CCN1CCCCC1)(c1ccccc1)C1CC2C=CC1C2` (centres undefined) [Biperiden·HCl] (concentration: 25 µM): the mean cell size in the assay with Jurkat [1] was found to be 0.951 ± 0.055. Besides, the cell count in the assay on Jurkat [2] came to 0.654 ± 0.12.

For `CCC(C)(C)C(=O)O[C@H]1C[C@@H](C)C=C2C=C[C@H](C)[C@H](CC[C@@H]3C[C@@H](O)CC(=O)O3)[C@H]21` [Simvastatin] (concentration: 25 µM), the mean cell size in the assay on Jurkat [1] was determined as 1.05 ± 0.054. In the assay on Jurkat [2], this compound returned a cell count of 0.698 ± 0.029.
